Experimental findings from PubChem BioAssay (NCATS) are described below.

A short description of assay [1]: S16 Schwann cell PMP22 intronic element beta-lactamase assay (AID 624044; calls by dose curve; further: nearly all actives have a fitted effect of over 15% in size). In short, it runs like this:
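Rat S16 Schwann cells with beta-Lac driven by a PMP22 intronic element, compound-treated 24 h at 37 °C. LiveBLAzer FRET B/G read: 460 nm normalized to potassium clavulanate vs DMSO; 535 nm FRET as viability; concentration-effect curves classified.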

Assay [2] relates to CP215. The assay can be described thus: qHTS profiling for inhibitors of Plasmodium falciparum proliferation (AID 504749). Further: nearly all actives have a fitted effect of over 60% in size. Further: potency means the concentration at half of the fitted maximal effect. Particulars: P. falciparum in erythrocytes, SYBR Green DNA, 72 h; series mostly up to 12.8 µM. In outline:
(§1)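 Parasite proliferation within erythrocytes, 72 h exposure. Endpoint: SYBR Green I fluorescence after overnight lysis at room temperature. Controls: 0.29 uM artemisinin, DMSO.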

In assay [3] the test system is CP266. The assay is described as above. Particulars: P. falciparum in erythrocytes, SYBR Green DNA, 72 h; series mostly up to 12.8 µM. In short, it runs like this:
as §1

In assay [4] the test system is CP269. The assay is described as above. Conditions: P. falciparum in erythrocytes, SYBR Green DNA, 72 h; series mostly up to 12.8 µM. In outline:
as §1

Assay [5] concerns CP297. The assay is described as above. Conditions: P. falciparum in erythrocytes, SYBR Green DNA, 72 h; series mostly up to 12.8 µM. In short, it runs like this:
as §1

Assay [6] relates to CP315. Described as above. Conditions: P. falciparum in erythrocytes, SYBR Green DNA, 72 h; series mostly up to 12.8 µM. In outline:
as §1

Assay [7] concerns CP335. Described as above. Conditions: P. falciparum in erythrocytes, SYBR Green DNA, 72 h; series mostly up to 12.8 µM. In short, it runs like this:
as §1

Assay [8] deals with DIV17. Described as above. Particulars: P. falciparum in erythrocytes, SYBR Green DNA, 72 h; series mostly up to 12.8 µM. In outline: as §1
The subject of assay [9] is GB4. The description is as above. Particulars: P. falciparum in erythrocytes, SYBR Green DNA, 72 h; series mostly up to 12.8 µM. In outline:
as §1

Assay [10] deals with P94_40. The assay is described as above. Particulars: P. falciparum in erythrocytes, SYBR Green DNA, 72 h; series mostly up to 12.8 µM. In outline:
as §1

For assay [11], the system named is PC26. The assay is described as above. Conditions: P. falciparum in erythrocytes, SYBR Green DNA, 72 h; series mostly up to 12.8 µM. In short, it runs like this: as §1
The nature of assay [12]: S16 Schwann cell PMP22 intronic element firefly luciferase assay (AID 624032). Further: nearly all actives have a fitted effect of over 30% in size. In outline: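 Rat S16 Schwann cells stably carrying a PMP22 intronic element-driven Fluc reporter were seeded overnight, then exposed to compounds for 24 h at 37 °C. Luminescence was normalized to PTC124 (positive control) and DMSO (0% activity).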
In assay [13] the test system is 7G8. The assay can be described thus: qHTS profiling for inhibitors of Plasmodium falciparum proliferation (AID 504749). Further: nearly all actives have a fitted effect of over 60% in size. Further: potency means the concentration at half of the fitted maximal effect. Conditions: P. falciparum in erythrocytes, SYBR Green DNA, 72 h; series mostly up to 12.8 µM. In outline: as §1
Background: Quantitative high-throughput screening tests each substance at several concentrations.

Assay [14] relates to CP237. The description is as above. Conditions: P. falciparum in erythrocytes, SYBR Green DNA, 72 h; series mostly up to 12.8 µM. In short, it runs like this: as §1
In assay [15] the test system is W2. The assay is described as above. Conditions: P. falciparum in erythrocytes, SYBR Green DNA, 72 h; series mostly up to 12.8 µM. In short, it runs like this:
as §1

In assay [16] the target is Cytochrome P450 3A4 (Homo sapiens) (UniProt P08684). The assay can be described thus: qHTS Assay for Activators of Cytochrome P450 3A4 (AID 885). Further: nearly all actives have a fitted effect of over 65% in size. In outline:
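20nM CYP3A4 + 25uM Luciferin-PPXE (=KM), 200mM KPO4; cpd 10 min RT; NADPH regen, 60 min RT; stop w/ detection buffer, 20 min; luminescence. Normalized to 57 uM ketoconazole.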

For assay [17] the target is unchanged. The assay can be described thus: qHTS Assay for Inhibitors and Substrates of Cytochrome P450 3A4 (AID 884). Further: nearly all actives have a fitted effect of over 50% in size. In short, it runs like this: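 20 nM human CYP3A4 with 25 uM Luciferin-PPXE (at KM) in 200 mM KPO4, preincubated 10 min with compound; NADPH regeneration started a 60 min RT reaction. Luciferin detected by luminescence, normalized to 57 uM ketoconazole as full inhibition.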

Assay [18] addresses Cytochrome P450 2C9 (Homo sapiens) (UniProt P11712). The assay can be described thus: qHTS Assay for Inhibitors and Substrates of Cytochrome P450 2C9 (AID 883). Further: nearly all actives have a fitted effect of over 60% in size. In outline: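 Human CYP2C9 (10nM) hydroxylated Luciferin-H (100uM, at its KM) to luciferin in 25mM KPO4. Compound was preincubated 10 min at 37C, then NADPH regeneration started a 60 min reaction at 37C. Luminescence was read after detection reagent, normalized to 57uM sulphaphenazole.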

The target of assay [19] is Cytochrome P450 2C19 (Homo sapiens) (UniProt P33261). The assay can be described thus: qHTS Assay for Inhibitors and Substrates of Cytochrome P450 2C19 (AID 899). Further: potency means the concentration at half of the fitted maximal effect; nearly all actives have a fitted effect of over 60% in size. In outline: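 Human CYP2C19 (5nM) with Luciferin-H EGE at 10uM (its KM) in 50mM KPO4 was preincubated with compound for 10 min at 37C. NADPH regeneration started a 60 min 37C reaction. Luciferin was read by luminescence, normalized to 57uM ketoconazole.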
Cytochrome P450 2C19 (Homo sapiens), sequence (P33261 whole entry, looked up): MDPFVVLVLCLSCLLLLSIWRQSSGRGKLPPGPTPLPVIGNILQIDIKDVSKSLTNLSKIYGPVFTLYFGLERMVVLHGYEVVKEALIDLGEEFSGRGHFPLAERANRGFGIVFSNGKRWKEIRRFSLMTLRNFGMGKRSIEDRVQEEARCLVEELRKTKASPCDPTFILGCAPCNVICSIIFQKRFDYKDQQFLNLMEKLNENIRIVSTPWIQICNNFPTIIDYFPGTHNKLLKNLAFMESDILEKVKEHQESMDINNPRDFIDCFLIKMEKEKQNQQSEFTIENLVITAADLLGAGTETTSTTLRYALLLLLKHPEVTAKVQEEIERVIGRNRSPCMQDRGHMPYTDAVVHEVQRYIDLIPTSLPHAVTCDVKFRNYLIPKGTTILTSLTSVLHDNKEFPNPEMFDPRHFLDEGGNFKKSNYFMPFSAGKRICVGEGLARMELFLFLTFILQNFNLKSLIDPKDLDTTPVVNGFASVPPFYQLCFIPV

Molecules are shown by their SMILES. Results filed as inconclusive are left out. Active and inactive are the calls of the source. Unless noted, the call rests on the fitted dose curve; in most records, active means well fitted curve in the direction sought with a large enough effect; inconclusive means small, poorly fitted or top-dose-only effect, or another doubt; inactive means no such curve, though single readings can be large; an effect the other way counts as inactive or inconclusive.

Cytochrome P450 3A4 (Homo sapiens), sequence (P08684 whole entry, looked up): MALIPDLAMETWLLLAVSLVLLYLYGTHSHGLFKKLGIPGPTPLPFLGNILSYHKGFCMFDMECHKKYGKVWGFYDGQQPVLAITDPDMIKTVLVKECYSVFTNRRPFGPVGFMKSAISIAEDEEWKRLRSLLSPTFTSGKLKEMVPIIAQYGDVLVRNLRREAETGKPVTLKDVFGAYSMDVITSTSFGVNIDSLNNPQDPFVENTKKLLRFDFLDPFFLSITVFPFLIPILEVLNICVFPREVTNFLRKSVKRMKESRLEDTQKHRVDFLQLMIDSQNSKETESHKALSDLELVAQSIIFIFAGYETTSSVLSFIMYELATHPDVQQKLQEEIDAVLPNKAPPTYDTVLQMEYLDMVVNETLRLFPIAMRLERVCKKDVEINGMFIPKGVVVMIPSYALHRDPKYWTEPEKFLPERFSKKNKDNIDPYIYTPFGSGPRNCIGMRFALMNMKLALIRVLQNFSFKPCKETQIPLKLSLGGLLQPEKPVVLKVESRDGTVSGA
Cytochrome P450 2C9 (Homo sapiens), sequence (P11712 whole entry, looked up): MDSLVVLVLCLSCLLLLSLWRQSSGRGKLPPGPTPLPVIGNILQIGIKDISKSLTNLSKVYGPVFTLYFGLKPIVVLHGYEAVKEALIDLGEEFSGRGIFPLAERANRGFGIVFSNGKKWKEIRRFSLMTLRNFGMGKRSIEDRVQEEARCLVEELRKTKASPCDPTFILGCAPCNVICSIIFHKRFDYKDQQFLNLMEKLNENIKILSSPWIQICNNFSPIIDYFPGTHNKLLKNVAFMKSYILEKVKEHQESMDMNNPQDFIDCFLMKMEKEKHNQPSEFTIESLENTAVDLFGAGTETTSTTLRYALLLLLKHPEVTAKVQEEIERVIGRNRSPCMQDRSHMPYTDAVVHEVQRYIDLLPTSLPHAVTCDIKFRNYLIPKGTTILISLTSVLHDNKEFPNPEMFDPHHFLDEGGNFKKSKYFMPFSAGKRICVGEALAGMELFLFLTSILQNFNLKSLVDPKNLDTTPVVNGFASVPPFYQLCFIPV

Regarding `O=C(Nc1ccccc1)OC[C@H](CN1CCCCC1)OC(=O)Nc1ccccc1`, the Potency result in assay [1], in assay [2], in assay [3], in assay [4], in [5] and in assay [6] was “inactive” each time. Further, the Potency entry in assay [7], in assay [8], in assay [9], in assay [10] and in [11] was “inactive” in each case.

Turning to `Cc1cccc(C)c1NC(=O)[C@H](C)N`, the Potency entry in assay [12], in [1], in [13], in [14], in [7] and in assay [10] was “inactive” in each case. In addition, the Potency entry in assay [15] is “inactive”. Further, in [5], the Potency is 5.1 µM (active).

`NC(=O)N/N=C\c1ccc([N+](=O)[O-])o1`: the Potency result in assay [16] was “inactive”.

For `CC(=O)O[C@]1(C(C)=O)CC[C@@H]2[C@@H]3C=C(C)C4=CC(=O)CC[C@@]4(C)[C@H]3CC[C@]21C`, the Potency entry in assay [17], in assay [12], in assay [1], in [2], in assay [14] and in [3] was “inactive” throughout. The Potency result in [4], in assay [5], in assay [6], in assay [7], in assay [8] and in assay [9] was “inactive” in each case. Also, the Potency entry in assay [10] and in [15] was “inactive” each time.

As for `CN1C(=O)C[C@H](c2ccccc2)C1=O`, the Potency result in assay [1], in [13], in assay [2], in [3], in assay [4] and in [5] was “inactive” throughout. Besides, the Potency result in assay [6], in [7], in [8], in assay [9], in assay [10] and in assay [11] was “inactive” each time. In addition, the Potency entry in assay [15] was “inactive”.

For `Nc1ccccc1S(N)(=O)=O`, in assay [18], the Potency result was “inactive”.

On to `O=C(NC[C@@H](O)CO)c1c(I)c(C(=O)NC[C@@H](O)CO)c(I)c(N(CCO)C(=O)CO)c1I`, for which the Potency entry in assay [12], in assay [1], in assay [13], in [2], in [14] and in assay [4] was “inactive” each time. For the same compound, the Potency entry in assay [5], in assay [6], in assay [7], in assay [8], in assay [9] and in assay [11] was “inactive” throughout. In assay [15], the Potency entry is “inactive”.

As for `COc1ccc([C@@H]2CC(=O)c3c(O)cc(O[C@H]4O[C@@H](CO[C@H]5O[C@@H](C)[C@@H](O)[C@@H](O)[C@@H]5O)[C@@H](O)[C@@H](O)[C@@H]4O)cc3O2)cc1O`, the Potency entry in [12], in [13], in [2], in assay [14], in [3] and in [4] was “inactive” throughout. Moreover, the Potency result in assay [5], in [6], in [8], in [9], in assay [10] and in assay [11] was “inactive” throughout. Moreover, the Potency result in assay [15] is “inactive”.

With `C#C[C@]1(O)CC[C@@H]2[C@H]3CCc4cc(OC)ccc4[C@@H]3CC[C@@]21C`, in assay [16], the Potency result is “inactive”.

`C[C@H](N[C@@H](C)COc1ccccc1)[C@H](O)c1ccc(O)cc1`: the Potency result in [13], in assay [2], in assay [4], in assay [6], in assay [7] and in assay [10] was “inactive” each time. Besides, in [11], the Potency entry was “inactive”. The Potency was 3.55 µM (active) in assay [14] and 4.55 µM (active) in [15].

Regarding `C/C(=C(/CCO)SSC[C@@H]1CCCO1)N(C=O)Cc1cnc(C)nc1N`, in assay [16], the Potency entry is “inactive”.

For `CC[C@@H]1OC(=O)[C@H](C)[C@H](O[C@@H]2C[C@](C)(OC)[C@H](O)[C@H](C)O2)[C@H](C)[C@H](O[C@@H]2O[C@@H](C)C[C@@H](N(C)C)[C@@H]2O)[C@](C)(O)C[C@H](C)C(=NOCOCCOC)[C@H](C)[C@H](O)[C@]1(C)O`, the Potency entry in assay [16], in assay [12], in [1], in [13], in assay [14] and in assay [7] was “inactive” each time. The Potency result in assay [8], in [9], in assay [10] and in assay [11] was “inactive” in each case.

`CC[N+](CC)(CC)CC[C@](O)(c1ccccc1)C1CCCCC1`: the Potency result in assay [13], in [2], in assay [14], in [3], in [4] and in assay [5] was “inactive” each time. Further, the Potency entry in [6], in assay [7], in [8], in assay [9] and in assay [10] was “inactive” each time.

For the compound `CC(=O)[C@@]1(O)CC[C@H]2[C@H]3C[C@@H](C)C4=CC(=O)C=C[C@]4(C)[C@@]3(F)[C@@H](O)C[C@]21C`, the Potency result in assay [16], in [12], in [1], in [2], in assay [14] and in assay [4] was “inactive” in each case. Besides, the Potency entry in [5], in [6], in [7], in [8], in [9] and in assay [10] was “inactive” each time.

As to `CC(=O)N(C[C@@H](C)C(=O)O)c1c(I)cc(I)c(N)c1I`, the Potency result in assay [18], in assay [12], in [1], in [13], in assay [14] and in assay [7] was “inactive” in each case. In addition, the Potency result in assay [10] is “inactive”.

On to `COC(=O)C1=C(C)NC(C)=C(C(=O)OC(C)C)[C@H]1c1cccc2nonc12`, for which the Potency result in assay [1] and in assay [3] was “inactive” in each case. Moreover, in assay [13], the Potency was 3.16 µM (active).

As to `C#C[C@@]1(O)CC[C@@H]2[C@@H]3CCC4=C(CCC(=O)C4)[C@H]3CC[C@]21C`, the Potency in assay [19] is 0.0631 µM (active). Besides, the Potency entry in [1] was “inactive”.

On to `CO[C@]1(NC(=O)C2SC(=C(C(N)=O)C(=O)O)S2)C(=O)N2C(C(=O)O)=C(CSc3nnnn3C)CS[C@H]21` (stereo partly specified), for which the Potency entry in assay [1], in [13], in assay [2], in [14], in [3] and in assay [4] was “inactive” each time. Also, the Potency result in [5], in [6], in assay [8], in [9], in assay [10] and in [11] was “inactive” throughout. The Potency result in assay [15] is “inactive”.

Regarding `COc1ccc(C[C@@](C)(N)C(=O)O)cc1OC`, the Potency result in assay [1], in assay [13], in assay [2], in [14], in assay [3] and in assay [4] was “inactive” throughout. The Potency result in assay [5], in assay [6], in assay [8], in assay [9], in assay [10] and in assay [11] was “inactive” throughout. Also, the Potency entry in assay [15] was “inactive”.
